Screening data: PubChem BioAssay, several laboratories
Insulin prom inh = TRM-6 insulin promoter activity inhibition | TRM-6 cells (human fetal islet line), insulin promoter-eGFP reporter, imaging; reporter expression induced with tamoxifen | inhibition, % at 2 µM | 0.9% of 130,000 active | AID 1273;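 active = inhibition above the mean plus 3 SD, with well images judged a real hit on visual review, cut at about 60% in these data, passing the limit was not always enough; inconclusive = inhibition over the cutoff but images rejected on review; inactive = inhibition not above the cutoff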
ROMK primary = modulators of human ROMK potassium channel | Tet-inducible ROMK, thallium flux fluorescence; actives lie on both sides | B-score at 10 µM | AID 1918 | P48048 | 2% of 130,000 active;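 active = signal ratio slope over the read window, or its plate-corrected B-score, at least 3 SD from the plate mean, either direction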;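 note: B-score of the F/F0 ratio slope over 7 to 12 s after thallium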
Target sequence (P48048 whole entry, looked up): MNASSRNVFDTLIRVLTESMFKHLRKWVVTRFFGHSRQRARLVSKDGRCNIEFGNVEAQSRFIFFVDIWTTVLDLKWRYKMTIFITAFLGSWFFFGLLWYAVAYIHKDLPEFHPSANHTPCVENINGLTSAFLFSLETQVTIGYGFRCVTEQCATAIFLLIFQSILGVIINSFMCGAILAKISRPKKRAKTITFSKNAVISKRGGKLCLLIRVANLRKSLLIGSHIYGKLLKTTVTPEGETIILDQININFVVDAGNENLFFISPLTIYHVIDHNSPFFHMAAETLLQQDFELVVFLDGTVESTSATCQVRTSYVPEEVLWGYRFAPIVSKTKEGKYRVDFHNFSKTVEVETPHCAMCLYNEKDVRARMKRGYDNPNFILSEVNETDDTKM
Measles CPE = protection of cells from measles virus; protection (pct of control), % at 4 µM; Measles virus-infected cells, CPE protection, absorbance; 1.5% of 140,000 active; in the data active = protection mostly above about 24%, no sharp cut-off; inactive = mostly below about 26%
SDO1 yeast rescue = sdo1-depleted yeast growth rescue | S. cerevisiae sdo1-depleted JHY4D growth rescue, OD600 30 h; active compounds read high; pdr5 snq2 efflux-pump mutant strain | z-score at 10 µM | 0.21% of 140,000 active | AID 817;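 active = z-score above 3 at both the 24 hr and the 30 hr optical density reads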;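 note: z-score against mean and SD of all compound wells on the same plate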
ROMK retest = retested hit modulating human ROMK potassium channel; shares compounds with ROMK primary; ROMK thallium flux, fluorescence ratio; active compounds read low; normalized thallium flux (F/F0 slope) at 10 µM; 54% of 3,000 active;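 active = Flux at 10 µM at least 3 SD below or above vehicle control mean in one or both replicates; inconclusive = no clear call, values can overlap the other calls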
The depositor's hits bear a star; ? = inconclusive; · = no result given. Rows were chosen to be rich in hits. Some 3% of all compounds tested hit in one or more screens of this group.

SMILES	Insulin prom inh	ROMK primary	Measles CPE	SDO1 yeast rescue	ROMK retest
NNC(=O)c1nn(-c2ccc(Cl)cc2)ccc1=O	·	·	5.9	1.46	·
CCCCn1nnc(NC(=S)NC(=O)c2ccc(-c3cccc(Cl)c3Cl)o2)n1	·	·	13.9	-0.06	·
Cc1nn(CCCC(=O)N2CCN(c3ccc(F)cc3)CC2)c(C)c1[N+](=O)[O-]	-100.0	-5.98*	·	·	0.0541*
CCC1CCCCN1C(=O)COc1ccc(F)cc1 (configuration not stated)	-28.6	-0.967	·	·	·
O=C(/C=C/c1cccnc1)c1ccc(NC(=O)c2cccc(Br)c2)cc1	-29.2	-0.38	15.5	-0.13	·
CCc1nc(NCCCN2CCOCC2)c2oc3ccccc3c2n1	61.1	·	7.1	-0.05	·
Cc1noc(C)c1COC(=O)CCOc1ccccc1	·	-0.0333	14.9	0.25	·
Cc1cc(NCCCn2ccnc2)n2ncc(-c3ccccc3)c2n1	·	-3.26*	7.0	-0.94	0.0733
CC(C)c1onc(C(=O)N2CCCCC2)c1[N+](=O)[O-]	30.8	0.275	8.7	0.36	·
CC(=O)n1cc(C(C[N+](=O)[O-])SCCN)c2ccccc21 (configuration not stated)	25.6	·	2.8	-1.86	·
COc1ccccc1C1CCN(c2cc(O)ccc2[N+](=O)[O-])CC1	·	·	·	·	0.0723
O=C(O)c1ccc(Cn2cnc3scc(-c4ccccc4)c3c2=O)cc1	-76.5	-6.05*	·	·	0.0551*
CC(=O)N(Cc1ccco1)c1nc(C(=O)Nc2ccc(Cl)cc2)c(C)s1	-78.6	-0.708	22.4	-1.11	·
N#C/C(=C\c1ccc(N2CCOCC2)o1)C(=O)NC1CCCCC1	·	·	·	·	0.0354*
O=C(COc1ccc(Cl)cc1Cl)NCc1ccncc1	43.8	·	23.7	0	·
O=C(c1cc([N+](=O)[O-])cc([N+](=O)[O-])c1)N1CCOCC1	·	·	15.7	0.6	·
COc1ccc(CN2C3CCCC2CC(NC(=O)Nc2cccc(C)c2)C3)cc1 (configuration not stated)	9.7	·	11.7	0.2	·
Cn1c(NC(=O)C[n+]2cc(-c3ccc(Cl)cc3)n3c2CCC3)cc(=O)n(C)c1=O	-56.2	-0.812	18.3	1.15	·
O=S(=O)(Nc1nc2ccccc2nc1Nc1ccc2c(c1)OCCO2)c1cccs1	26.9	·	5.1	-1.32	?
CCOc1ccc(-n2c(SCC(=O)Nc3cc(C)on3)nnc2-c2c[nH]c3ccccc23)cc1	47.2	4.3*	8.6	2.38	0.0733
CCc1cc(C(=O)OC)c(NC(=O)CC2NCCNC2=O)s1 (configuration not stated)	53.5	-0.13	1.1	2.29	·
CCOCCCNC(=O)/C(C#N)=C/c1ccc(C(=O)OC)cc1	·	-2.16*	·	·	0.0453*
FC(F)Oc1ccc(NC(=S)NCC2COc3ccccc3O2)cc1 (configuration not stated)	10.7	0.565	8.8	-0.3	·
Cc1nnc(N/N=C/c2ccc(-c3ccccc3F)o2)n1N	-26.7	-2.46*	·	·	0.0594*
COc1ccc(N=C2O/C(=C/c3sc(=S)n(CC4CCCO4)c3O)N=C2C#N)cc1 (configuration not stated)	·	·	·	·	0.0552*
SMILES	Insulin prom inh	ROMK primary	Measles CPE	SDO1 yeast rescue	ROMK retest
CCOCCOC(=O)c1[nH]c2c(c1C)C(=O)CC(c1cccs1)C2 (configuration not stated)	·	5.69*	·	·	0.0755
CN(CCc1ccccn1)C(=O)CCC1CCCN(C(=O)c2c3c(nn2C)CCCC3)C1 (configuration not stated)	·	1.09	·	·	·
O=C(/C(=C/c1ccncc1)n1ccnc1)c1ccc(Cl)cc1Cl	·	-7.93*	·	·	0.0304*
Cc1ccc(N=Nc2c(N)nn3c(N)c(C#N)c(C)nc23)cc1	46.7	-1.42	·	·	·
O=C(CSc1nnc(-c2ccco2)n1-c1ccccc1)N1CCOCC1	-2.8	·	9.7	0.47	·
COc1ccc(/C=N/NC(=O)c2cccnc2)cc1CSc1nc2ccccc2s1	·	·	4.6	-0.82	0.0826
CCOC(=O)C1C(c2ccc(O)c(OC)c2)NC(=S)NC1(O)C(F)(F)F (configuration not stated)	28.6	0.0855	4.7	-0.21	·
COC(=O)C1C(=O)C2=C(CC1C)NC(C)=C(C(=O)OCCOc1ccccc1)C2c1ccc(C)o1 (configuration not stated)	-7.9	-3.95*	3.4	-0.68	0.0658*
CC(C)OC(=O)Nc1ccc(Oc2c(F)c(F)c(F)c(F)c2F)cc1	-8.8	·	3.5	-0.24	·
COc1ccc(OCCCN2CCCC(C)C2)cc1 (configuration not stated)	-1.4	·	11.2	0.01	·
CSc1ccccc1NC(=O)CN1CCN(Cc2ccccc2)CC1	·	-3.07*	·	·	0.0721
CCOC(=O)C1(CCCc2ccccc2)CCN(C(=O)C2CCCO2)CC1 (configuration not stated)	·	-0.501	·	·	·
CC1=NN(c2ccccc2)C(=O)/C1=C\C=C1\N(C)c2ccccc2C1(C)C	·	·	58.7*	-1.97	0.063*
O=[N+]([O-])c1ccc(S(=O)(=O)Nc2nc3ccccc3nc2Nc2ccccc2)cc1	-45.5	-1.88	·	·	·
Cn1c(=O)c([N+](=O)[O-])c(-n2ccnc2)c2ccccc21	·	-8.34*	·	·	0.0475*
COc1ccc(N=C2S/C(=C\c3ccc(N4CCOCC4)o3)C(=O)N2CCc2c[nH]c3ccccc23)cc1	42.9	·	5.7	1.3	0.0575*
Cc1ccc(NC(=O)CCc2ccc(S(=O)(=O)N3CCOCC3)cc2)c(C)c1	-65.2	3.23*	2.0	-0.35	0.0859
CCOCc1nnc(NC(=O)c2c(OC)cccc2OC)s1	32.1	3.33*	12.5	1.01	?
O=C(/C=C/c1ccc(S(=O)(=O)N2CCOCC2)cc1)NC(=S)Nc1ccc(Cl)cc1Cl	·	-0.0311	·	·	·
CCCn1ncc(CN2CCC(N3CCC(C(=O)N4CCOCC4)CC3)CC2)c1C	·	1.51	·	·	·
CC(C)c1ccc(/C=N/NC(=O)c2cccc(S(=O)(=O)N3CCOCC3)c2)cc1	·	0.8*	·	·	0.0874
O=C(CN1CCN(Cc2ccccc2)CC1)Nc1ccc([N+](=O)[O-])cc1C(=O)Nc1ccccc1F	-3.6	·	21.4	-0.08	0.0577*
Cc1ccc(S(=O)(=O)N2CCCN(c3nc4cc(C)ccc4cc3C#N)CC2)cc1	-131.2	·	21.1	-0.49	0.0741
O=C(CSCC(=O)N1CCCCC1)Nc1nc(-c2ccc(Cl)s2)cs1	·	·	11.8	-2	?
O=C(c1ccc(Br)cc1)c1cc([N+](=O)[O-])ccc1N1CCOCC1	·	4.47*	·	·	0.0961
SMILES	Insulin prom inh	ROMK primary	Measles CPE	SDO1 yeast rescue	ROMK retest
COc1ccc(Cc2nn3c(-c4cc(OC)c(OC)c(OC)c4)nnc3s2)cc1	55.6	-2.56*	7.4	-1.15	?
Cc1cc(C(=O)NP(=O)(N2CCOCC2)N2CCOCC2)c(C)n1-c1ccc(N(C)C)cc1	·	·	17.9	0.77	·
Cc1cccc(-c2nc(CSCC(=O)N3CCN(c4ccccn4)CC3)c(C)o2)c1	35.7	-4.31*	16.4	-1.18	0.0529*
COc1cc(C(=O)Nc2nnc(CC(=O)N3CCOCC3)s2)cc(OC)c1OC	48.8	·	14.7	1	·
Cc1ccc2cc(CN(Cc3ccccc3)Cc3nnnn3C3CCCC3)c(=O)[nH]c2c1	17.6	-3.03*	4.7	-1.17	0.0606*
Cc1ccnc(NS(=O)(=O)c2ccc(NC(=O)c3ccc(S(=O)(=O)N4CC(C)OC(C)C4)cc3)cc2)n1 (configuration not stated)	-43.8	0.0933	18.6	1	·
